LASV entry inh = Lassa virus entry inhibition. Lassa virus pseudotype entry inhibition, cell reporter. Potency, µM (top dose mostly 37.9 µM), inactives show at the top dose activity change, negative = inhibition, hits mostly inhibitors. 1.2% of 300,000 active; calls by dose curve; tested in HEK293 cells; note: potency is the fitted concentration of half-maximal effect; nearly all actives have a fitted effect of over 50% in size
VACV Venus inh = inhibitors of vaccinia virus (Venus reporter); Vaccinia virus Venus reporter expression, fluorescence; Potency, µM (top dose mostly 36.5 µM), for inactives: at the highest dose activity change, negative = inhibition, most hits filed as inhibitors; 0.46% of 330,000 active; calls by dose curve; tested in A549 cells; note: potency is the fitted concentration of half-maximal effect; nearly all actives have a fitted effect of over 30% in size
Marburg entry inh = inhibitors of Marburg virus binding or cell entry; Marburg virus pseudotyped entry inhibition, cell reporter; Potency, µM (titrated, usually from 37.8 µM), inactives show at the top dose activity change, negative = inhibition, most hits filed as inhibitors; 1.8% of 300,000 active; calls by dose curve; tested in HEK293 cells; note: potency is the fitted concentration of half-maximal effect
Vaccinia mCherry = vaccinia inhibition (mCherry reporter); Vaccinia virus mCherry reporter infection, fluorescence; Potency, µM (doses to about 36.5 µM), for the others: at the top dose activity change, negative = inhibition, most hits filed as inhibitors; 0.63% of 310,000 active; calls by dose curve; tested in A549 cells; note: potency is the fitted concentration of half-maximal effect; nearly all actives have a fitted effect of over 35% in size
HCMV inh = blocks human cytomegalovirus replication; HFF cells, HCMV-luciferase reporter, 72 h; hits give low values; activity change, negative = inhibition, % at 57.5 µM; 4.5% of 410,000 active; AID 1259415; in the data active = activity change below about -60%; inconclusive = no clear call, values can overlap the other calls; inactive = above about -39%
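Screen run at 2 compound doses on HFFs infected with reporter HCMV, MOI 1 PFU/cell. Luciferase activity from cell lysates at 72 h post infection gave inhibition relative to buffer-only and Salinomycin wells.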
FMDV antiviral = antivirals against foot and mouth disease virus; FMDV antiviral cell-based qHTS; Potency, µM (titrated, usually from 57.9 µM), inactives show top-dose activity change, negative = inhibition, hits mostly inhibitors; 1.2% of 410,000 active; calls by dose curve; tested in HEK293T cells; note: read-out not given here; potency is the fitted concentration of half-maximal effect; nearly all actives have a fitted effect of over 45% in size
* marks the source's active call; other numbers are inactive results; i = inactive; u = inconclusive; x = no result given; ! = repeats disagree; [ ] = another dose, or the depositor's remark. This is a sample that favours compounds with a hit; in the whole collection about 6.5% have one here. % is set by controls: 0 for no effect and ±100 for the full control effect.

SMILES	LASV entry inh	VACV Venus inh	Marburg entry inh	Vaccinia mCherry	HCMV inh	FMDV antiviral
CCn1c(C)nc2cc(NS(=O)(=O)c3ccccc3)cc(C(=O)N3C[C@@H](C)O[C@@H](C)C3)c21	x	-10%	x	i	x	-5%
COc1cccc2c(N/N=C/c3ccccc3)cc(C)nc12	x	x	x	x	-3	-27%
COc1ccc(CNC(=O)C(CCSC)NS(=O)(=O)c2ccc3c(c2)oc(=O)n3C)cc1 (configuration not stated)	15%[46.1 µM]	-6%	x	i	15	-3%
Cc1cccc(Nc2nnc(-c3ccc(N4CCOCC4)c([N+](=O)[O-])c3)c3ccccc23)c1	10µM*	-27%	2.2µM*	-13%	-68*	-13%
CCOC(=O)c1cc2c(C)n(-c3ccc(OCC)cc3)c(C)c2ccc1=O	u	-23%	u	u	u	40µM*
COc1ccc(/C=N/Nc2cc(C)nc3ccc(Br)cc23)cc1	u	-30%	4.5µM*	u	-98*	-29%
N#Cc1ccc(N/N=C/c2cn(-c3ccccc3)nc2-c2ccccc2)c([N+](=O)[O-])c1	4%	2%	u	-8%	39	-9%
CC1CN(C(=O)N2CCC(C(=O)NCc3ccccc3F)CC2)c2cc(Cl)ccc2O1 (configuration not stated)	-27%[46.1 µM]	-12%	x	-12%	-11	-29%
COc1cc2c(NC3CCN(C(C)C)CC3)nc(N3CCCN(C)CC3)nc2cc1OCCCN(C)C	x	0.25µM*	x	u	x	x
CCn1c([N+](=O)[O-])nc2c1c(=O)[nH]c(=O)n2C	18µM*	x	u	x	-98*	u
Cc1ccc(-c2nnc3sc(-c4ccncc4)nn23)cc1	15%	-8%	5.8µM*	-11%	u	2%
COCC(C)NC(=O)CSc1nnc(-c2cccc(S(=O)(=O)N3CCCCC3)c2)o1 (configuration not stated)	-6%	-5%	u	i	4	2%
O=C(NC1CCCCC1)C(=O)c1ccccc1F	x	x	x	x	40	x
Cc1ccc(-n2ncc3c(N4CCC(C(N)=O)CC4)ncnc32)c(C)c1	u	x	12%	x	x	53%
Cc1nc2ccccc2n1CC(O)COCC1CC=CCC1 (configuration not stated)	-3%	u	-24%	x	-81*	u
CCC[C@H]1[C@H](N(Cc2cccs2)Cc2cccs2)CC[C@@]23CCCN2C(=O)CCC[C@@H]13	x	x	x	x	18	x
COCC(=O)Nc1nc2ccccc2s1	-7%	-16%	0%	-14%	151	28%
O=C(NCc1ccncn1)[C@H]1[C@H](CO)[C@H]2Cn3c(cccc3=O)[C@@H]1N2CC1CC1	x	x	x	x	1	x
N=c1c2c(n(Cc3ccc([N+](=O)[O-])cc3)c3c1CCC3)CCCC2	-8%	-1%	u	-1%	-86*	0%
Clc1nnc(N2CCCCC2)c2ccccc12	2%[46.1 µM]	-14%	4%[46.1 µM]	i	-91*	-26%
COc1ccc(Nc2ncnc3sc(-c4ccccc4)cc23)cc1OC	u	-21%	u	i	-62*	0%
CCOC(=O)c1c(C)[nH]c(C2=NNC(=NC3CC3)SC2)c1C	x	x	x	x	x	22µM*
O=C(NCc1ccccc1F)C(=O)NCC(c1ccco1)S(=O)(=O)c1cccs1 (configuration not stated)	u	-18%	x	-11%	7	-13%
O=C(c1cncs1)N(Cc1cc2cc3c(cc2nc1N1CCOCC1)CCC3)CC1CCCO1 (configuration not stated)	x	-2%	x	-7%	x	11%
CN1CCN(Cc2ccc(-c3cc4ncnc(Nc5ccc(OCc6cccc(F)c6)c(Cl)c5)c4s3)o2)CC1	20µM*	x	x	x	x	x
SMILES	LASV entry inh	VACV Venus inh	Marburg entry inh	Vaccinia mCherry	HCMV inh	FMDV antiviral
Cc1ncc(CN2CCCC(C(=O)c3cccc(OC(C)C)c3)C2)s1 (configuration not stated)	x	x	x	x	-69*	u
COc1ccc(C(=O)/C=C2\Sc3ccccc3N2C)cc1	u	-8%	u	-25%	127	-5%
CCc1cccc(C)c1NC(=O)c1cnn(-c2ccc(OC)cc2)c1C1CCN(C(=O)OC(C)(C)C)CC1	u	-20%	x	-23%	u	14%
CCc1ccc(OCC2NCCc3cc(OC)c(OC)cc32)cc1 (configuration not stated)	x	x	x	x	-90*	-22%
O=C(O)c1cccc(Nc2nc(-c3ccc([N+](=O)[O-])cc3)nc3ccccc23)c1	x	x	x	x	-71*	-8%
Cc1ccccc1Cc1c(C)nc2nc(SCC(=O)NCCCN3CCCCC3)nn2c1C	u	-5%	u	-8%	x	-20%
CCOc1ccc(-n2ccnc2SCC(=O)Nc2ccc3c(c2)OCO3)cc1	7%[46.1 µM]	-14%	x	i	u	-16%
C=C1C(=O)[C@]23C[C@H]1CC[C@H]2[C@]1(C)[C@@H](O)CC[C@@](C)(C(=O)O)[C@H]1C[C@@H]3O	x	-29%	x	u	-6	40µM*
COc1cc2c(cc1OC)[C@@H]1O[C@](c3ccsc3)(C2)Oc2cc(C)n(Cc3ccccc3)c(=O)c21	x	x	-14%[14.2 µM]	x	x	x
COc1ccc(N=C2S/C(=C\c3cc(C)n(C)c3C)C(=O)N2C)cc1	4.5µM*	-29%	u	x	-8	-14%
O=C(Nc1ncc(Cc2ccccc2)s1)C1CCCO1 (configuration not stated)	15µM*	2%	u	-18%	25	18%
Cc1ccc(Cl)cc1-n1c(=O)c2sc3ccccc3c2n(CC(=O)NC2CCCCC2)c1=O	-1%[46.1 µM]	0%	-29%[46.1 µM]	8%	-32	-6%
O=C(NCc1csc2ccccc12)Nc1cc(Cl)cc(Cl)c1	-19%	-17%	u	-28%	-62*	u
Cc1ccc(S(=O)(=O)c2ccc([N+](=O)[O-])cn2)cc1	u	-26%	4µM*	u	-95*	25µM*
CCN1CCN(c2nc3c(c(=O)[nH]c(=O)n3C)n2CCSc2nc3ccccc3s2)CC1	x	-9%	5%	-11%	33	-18%
COC(=O)c1nc(NC(=O)c2cc(OC)c(OC)c(OC)c2)n[nH]1	15%[46.1 µM]	13%	4%[46.1 µM]	-6%	18	-28%
N#CN=c1snc(-c2ccccc2)n1-c1ccc(Cl)cc1	x	3.5µM*	x	5.6µM*	x	x
CC12CCC(O)CC1CCC1C2CCC2(C)C(C3=CC(=O)OC3)C(O)CC12O (configuration not stated)	3.2µM*	1.8µM*	0.63µM*	1.3µM*	-97*	u

Screening results as filed in PubChem.
